IL1B secr inh: qHTS for Inhibitors of Inflammasome Signaling: IL-1-beta AlphaLISA Primary Screen. 360,000 tested, 4.7% active. AID 743279, 2014. THP-1 LPS/ATP IL-1B secretion, AlphaLISA, 16 h; active compounds read low. activity change, % at 57.5 µM; in the data active means activity change below about -50%; inconclusive means mostly about -30% to -49%
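Secreted IL-1B measured by AlphaLISA bead assay after 16 h compound exposure of THP-1 cells; compounds (final up to 57.5 uM) added 1 h before LPS (250 ng/mL) and ATP (1.25 mM) stimulation; lower signal means less secretion.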
ClpP mod: qHTS Assay for Activators of ClpP; 340,000 tested, 1.9% active; Potency, µM (top dose mostly 57.5 µM); AID 651965, 2013; purified B. subtilis ClpP, FRET peptide cleavage, 20 min; ATP-dependent Clp protease proteolytic subunit (Bacillus subtilis (strain 168)), P80244; active means well fitted falling curve with a large enough effect; inconclusive means small, poorly fitted or top-dose-only effect; inactive means no such curve, though single readings can be large or run the other way; further: the source files actives as falling curves though it sought activators and does not explain the sign; nearly all actives have a fitted effect of over 65% in size
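ClpP 10 microg/mL final, pH 8 Tris/KCl buffer with BSA, glycerol, Tween-20; compound pinned in; FRET-FV substrate; RT 20 min; Ex320/Em430; ΔFRET vs ADEP 5.8 microM, DMSO, no enzyme.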
DRD3 antagonist: qHTS of D3 Dopamine Receptor Antagonist: qHTS. D3R cells, DiscoveRx beta-arrestin luminescence, antagonist mode; active compounds read low. max response, negative = inhibition, %. 360,000 tested, 2.5% active. AID 652054, 2013; in the data active means max response below about -50%; inconclusive means no clear call, values can overlap the other calls
Target sequence (P35462 whole entry, looked up): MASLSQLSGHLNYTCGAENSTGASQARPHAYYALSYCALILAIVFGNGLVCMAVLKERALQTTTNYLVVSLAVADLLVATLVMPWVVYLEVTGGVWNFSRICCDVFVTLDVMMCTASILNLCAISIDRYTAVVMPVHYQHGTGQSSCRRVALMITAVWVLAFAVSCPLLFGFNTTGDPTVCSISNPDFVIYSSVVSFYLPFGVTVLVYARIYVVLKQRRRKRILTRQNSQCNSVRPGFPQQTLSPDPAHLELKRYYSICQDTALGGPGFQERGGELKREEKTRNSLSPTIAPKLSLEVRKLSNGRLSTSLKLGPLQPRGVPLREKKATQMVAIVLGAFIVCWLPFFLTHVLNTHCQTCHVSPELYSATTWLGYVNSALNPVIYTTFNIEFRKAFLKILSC
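Cells plated overnight at 1500 cells/well, then exposed to library compounds with dopamine controls for 90 minutes at 37 degrees C. DiscoveRx reagent added for 30–60 minutes at room temperature; luminescence read, quantitative HTS format.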
DT40 TDP1 CPT: qHTS for Inhibitors of human tyrosyl-DNA phosphodiesterase 1 (TDP1): qHTS in cells in presence of CPT; chicken DT40 Tdp1-/-;hTDP1 cells + 20 nM CPT, ATP luminescence, 48 h; 420,000 tested, 12% active; Potency, µM (series often up to 46.2 µM), hits mostly inhibitors; further: nearly all actives have a fitted effect of over 55% in size
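Cell growth measured by CellTiter-Glo luminescence after a minimum 48 h, 37 C compound exposure with 20 nM CPT in Tdp1-knockout DT40 cells stably expressing hTDP1, seeded 400/well; qHTS titration format.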
DRD3 agonist: qHTS of D3 Dopamine Receptor Agonist: qHTS; D(3) dopamine receptor (Homo sapiens), P35462; D3R DiscoveRx beta-arrestin cells, luminescence, 90 min; max activation, %; 410,000 tested, 0.58% active; AID 652048, 2013; in the data active means max activation above about 30%
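Cells at 1500/well, incubated overnight, then treated with pinned compounds (dopamine as control) for 90 min at 37 degrees C. DiscoveRx reagent added for 30 - 60 minutes at room temperature; luminescence read.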
TDP1 cell noCPT: qHTS for Inhibitors of human tyrosyl-DNA phosphodiesterase 1 (TDP1): qHTS in cells in absence of CPT; DT40 Tdp1-/- hTDP1 cells, no CPT, ATP luminescence, 48 h; Potency, µM (doses to about 46.2 µM), most hits filed as inhibitors; AID 686978, 2013; 420,000 tested, 15% active; further: nearly all actives have a fitted effect of over 55% in size
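A cellular qHTS used chicken DT40 cells lacking endogenous Tdp1 but carrying stably transfected human TDP1. Compounds were applied without camptothecin, and cell growth kinetics were judged by ATP-dependent luminescence after ≥48 hr.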
Large screens that a line does not name were inactive. Rows were chosen to be rich in hits. Some 21% of all compounds tested hit in one or more screens of this group. Unless noted, the call rests on the fitted dose curve; in most records, active means well fitted inhibition curve with a large enough effect; inconclusive means small, poorly fitted or top-dose-only effect; inactive means flat fitted curve, though single readings scatter.

COc1ccc(-c2cc(-c3ccccc3)nc(SCC(=O)Nc3ccccc3F)c2C#N)cc1	ClpP mod inconclusive, DT40 TDP1 CPT inconclusive, TDP1 cell noCPT inconclusive (no result: IL1B secr inh, DRD3 antagonist)
NC(=O)CC(NC(=O)c1ccccc1)c1ccc(N2CCC(Cc3ccccc3)CC2)c([N+](=O)[O-])c1 (configuration not stated)	DT40 TDP1 CPT 7.3µM, TDP1 cell noCPT 5.2µM
CCn1ncc(/C=N\NC(=O)c2ccc3c(c2)c(C)c(C)n3Cc2ccccc2)c1C	ClpP mod inconclusive, TDP1 cell noCPT inconclusive
OCC[C@H]1C[C@H](O)[C@@H](O)[C@]2(CCCc3ccccc3O2)O1	none
COc1ccc(NC(=S)N2CCC(c3ccc(C)cc3)C2)cc1 (configuration not stated)	DT40 TDP1 CPT inconclusive, TDP1 cell noCPT inconclusive (no result: ClpP mod)
Cc1cc2c(c(=O)o1)C(c1ccc([N+](=O)[O-])o1)C(C#N)=C(N)O2 (configuration not stated)	TDP1 cell noCPT inconclusive (no result: IL1B secr inh, ClpP mod)
O=C(NC(c1ccc2ccccc2n1)c1cccs1)C1CCN(Cc2cccc(C(F)(F)F)c2)CC1 (configuration not stated)	IL1B secr inh -66, DRD3 antagonist inconclusive, DT40 TDP1 CPT 7.3µM, TDP1 cell noCPT 10µM
COc1ccc(CCNC(=O)c2nnn(CC(=O)Nc3ccc(C)cc3C)c2N)cc1OC	none
Cc1ccc(C)c(NC(=O)c2sc(Cl)nc2C)c1	IL1B secr inh -58.1
Cc1ccc(NC(=O)CC(=O)c2ccc([N+](=O)[O-])cc2)cc1S(=O)(=O)Nc1cccc(Cl)c1	DRD3 antagonist inconclusive
O=C(c1ccccc1)[C@@H]1[C@@H]2C(=O)N(c3ccc(F)cc3)C(=O)[C@@H]2C2CCCN21 (some centres not stated)	IL1B secr inh -59, DRD3 antagonist inconclusive, DT40 TDP1 CPT inconclusive, TDP1 cell noCPT inconclusive
CN(C)CCNC(=O)c1ccc(-n2c(-c3ccccc3)cc3c2CCCC3)cc1	DT40 TDP1 CPT inconclusive, TDP1 cell noCPT 16µM (no result: IL1B secr inh, DRD3 antagonist)
CNC(=O)c1nnsc1S(=O)c1ccc(Cl)cc1 (configuration not stated)	IL1B secr inh -105, DRD3 antagonist -55, DT40 TDP1 CPT 0.41µM, TDP1 cell noCPT 0.65µM (no result: ClpP mod)
Cc1ccc(NC(=O)Nc2nc3ccccc3s2)cc1NC(=O)Nc1nc2ccccc2s1	DT40 TDP1 CPT inconclusive, TDP1 cell noCPT 13µM
CSc1nnc(-c2ccccc2N=Cc2c(C)[nH]n(-c3ccc4ccccc4c3)c2=O)c(=O)[nH]1	DT40 TDP1 CPT 21µM, TDP1 cell noCPT inconclusive
Cc1ccccc1Cn1nc(C)c(NC(=O)c2noc3c2CC(C(C)(C)C)CC3)c1C (configuration not stated)	IL1B secr inh inconclusive, DT40 TDP1 CPT inconclusive, DRD3 agonist 34, TDP1 cell noCPT inconclusive
COc1ccc(Cl)cc1C(=O)NCC(c1ccc(N(C)C)cc1)N1CCCC1 (configuration not stated)	DT40 TDP1 CPT inconclusive, TDP1 cell noCPT inconclusive (no result: IL1B secr inh, DRD3 antagonist)
COc1ccc(-c2nc3ccc(NS(=O)(=O)c4ccc(Cl)cc4)cc3o2)cc1	ClpP mod inconclusive, DT40 TDP1 CPT inconclusive, TDP1 cell noCPT inconclusive (no result: IL1B secr inh, DRD3 antagonist)
O=C(NCc1cccc(Cl)c1)C1Cc2c(-c3ccccc3Oc3ccccc3)ccnc2O1 (configuration not stated)	DT40 TDP1 CPT 23µM, TDP1 cell noCPT inconclusive
COc1ccc(C2CC(c3ccc(Cl)cc3)=NN2c2ccc(S(N)(=O)=O)cc2)cc1 (configuration not stated)	DT40 TDP1 CPT inconclusive, TDP1 cell noCPT inconclusive
Cc1cc(C)n(Cc2ccc(C(=O)Nc3ccc(Br)cc3C)o2)n1	IL1B secr inh -59.8, TDP1 cell noCPT inconclusive
COc1ccccc1CN(C)C(=O)c1cccc(S(=O)(=O)N2CCc3ccccc3C2)c1	IL1B secr inh inconclusive, DT40 TDP1 CPT inconclusive, TDP1 cell noCPT 16.4µM
